The list is not random: actives were taken first. Their share in the collection is about 10%.
ALDH1A1 block: qHTS Assay for Inhibitors of Aldehyde Dehydrogenase 1 (ALDH1A1) | Potency, µM (series often up to 75.3 µM), for inactives: at the top dose activity, negative = inhibition, usual class: inhibitors | actives 7.3% (n = 220,000) | Purified ALDH1A1, NADH fluorescence, propionaldehyde substrate | Aldehyde dehydrogenase 1A1 (Homo sapiens), P00352;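 further: potency means the concentration at half of the fitted maximal effect; plate controls were no enzyme wells and a reference inhibitor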
Luc counter: Counterscreen for Luciferase (Kinase-Glo TM) Inhibition | Luciferin 4-monooxygenase (Photuris pensylvanica), Q27757 | Kinase-Glo luciferase, ATP luminescence, 8 min | Potency, µM (series often up to 38.3 µM), without a hit: at the highest dose activity change, negative = inhibition, usual class: inhibitors | actives 0.28% (n = 200,000) | AID 1379, 2008; active means well fitted inhibition curve with a large enough effect; inconclusive means small, poorly fitted or top-dose-only effect; further: potency means the concentration at half of the fitted maximal effect; nearly all actives have a fitted effect of over 60% in size
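Kinase-Glo luciferase light output from ATP and luciferin was measured with 10 uM ATP, within the enzyme's linear range. Buffer: 50 mM imidazole pH 7.2, 50 mM KCl, 7 mM MgCl2, 0.01% Tween 20, 0.05% BSA; luminescence read after 8 min at ambient temperature.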
IMPase inh: qHTS Assay for Identifying the Cell-Membrane Permeable IMPase Inhibitors; Inositol monophosphatase 1 (Rattus norvegicus), P97697; CHO-M1 cells, IP1 accumulation, HTRF TR-FRET ratio; inhibition (IP1 accumulation), % at 46.1 µM; 120,000 tested, under 10 active; AID 901, 2007; active means well fitted curve in the direction sought with a large enough effect in the signal ratio, not every such curve was filed as active; inconclusive means small, poorly fitted or top-dose-only effect, or a change in a side signal; inactive means no such curve, though single readings can be large or run the other way; the % refers to the signal ratio;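 further: cells stimulated with carbachol in lithium chloride buffer; plate controls were DMSO basal wells for no effect and reference inhibitor wells for full effect; higher means more IMPase inhibition seen as more IP1 and lower FRET ratio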
Target sequence (P97697 whole entry, looked up): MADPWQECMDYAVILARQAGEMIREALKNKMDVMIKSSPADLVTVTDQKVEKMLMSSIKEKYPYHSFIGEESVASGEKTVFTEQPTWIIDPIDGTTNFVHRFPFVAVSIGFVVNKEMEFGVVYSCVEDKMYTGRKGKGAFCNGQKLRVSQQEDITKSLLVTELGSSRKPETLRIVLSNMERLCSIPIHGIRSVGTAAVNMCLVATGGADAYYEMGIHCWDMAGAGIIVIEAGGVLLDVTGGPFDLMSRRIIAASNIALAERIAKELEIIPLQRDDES
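Seeded CHO-M1 cells were dosed with compound at up to 46 uM, stimulated with carbachol for 30 min, then lysed in IP-One detection reagents. Higher IP1 lowers the TR-FRET signal.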
Lamin A splicing: qHTS Assay for Modulators of Lamin A Splicing; HeLa LMNA splicing GFP/RFP minigene ratio, 48 h; Potency, µM (top dose mostly 46.1 µM), for inactives: at the highest dose ratio change, negative = inhibition, most hits filed as inhibitors; actives 0.01% (n = 200,000); active means well fitted inhibition curve with a large enough effect in the signal ratio, with a control signal flat, not every such curve was filed as active; inconclusive means small, poorly fitted or top-dose-only effect, or effect the other way, or a change in a side signal; the % refers to the signal ratio; further: potency means the concentration at half of the fitted maximal effect
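S3 HeLa cells stably expressing lamin A-EGFP splicing minigene plus DsRed2, 600 cells/well, 48 h compound exposure at 37C. Laser-scanning cytometry; analysed as GFP (500-530 nm)/RFP (575-640 nm) total intensity ratio; 0.5% DMSO vehicle.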
PNC inhibitor: High Content Assay for Compounds that inhibit the Assembly of the Perinucleolar Compartment; PC3M PTB-GFP, PNC prevalence imaging, 16 h; active compounds read low; activity change (PNC), negative = inhibition, % at 10 µM; actives 3.1% (n = 140,000);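 active means readout at or below -70, meaning at least 70% loss of cells showing the perinucleolar compartment, a nuclear body marking cancer cells; inconclusive means readout between -30 and a set limit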;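 further: plate controls were DMSO wells for no effect and camptothecin positive control wells for full effect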
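PC3M cells stably expressing PTB-GFP, 750–1000 cells/well, treated 16 h at 37 °C with compound (23 nl of library stock), in duplicate. After paraformaldehyde fixation and Hoechst stain, imaged at 20x; PNC prevalence scored by image analysis.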
HPGD inh: qHTS Assay for Inhibitors of HPGD (15-Hydroxyprostaglandin Dehydrogenase); AID 894, 2007; actives 4.3% (n = 150,000); Potency, µM, without a hit: at the highest dose activity change, negative = inhibition, hits mostly inhibitors; purified HPGD, NADH fluorescence kinetic, PGE2 substrate; further: potency means the concentration at half of the fitted maximal effect
Target sequence (P15428 whole entry, looked up): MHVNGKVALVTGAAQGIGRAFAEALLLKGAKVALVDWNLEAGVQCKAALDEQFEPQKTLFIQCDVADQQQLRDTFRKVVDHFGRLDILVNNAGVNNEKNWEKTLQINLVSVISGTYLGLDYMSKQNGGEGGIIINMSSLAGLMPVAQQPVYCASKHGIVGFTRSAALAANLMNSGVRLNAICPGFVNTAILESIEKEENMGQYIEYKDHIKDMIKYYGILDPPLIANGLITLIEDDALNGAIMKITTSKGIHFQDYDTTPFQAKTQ
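NADH formation kinetics: reaction with 30 uM PGE2 and 1 mM NAD+ (final), 20 nM enzyme, Tris-HCl pH 8 with Tween 20, after 15 min compound preincubation at room temperature. Fluorescence change, last versus first of five reads.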
* hit, by the source's call; [ ] = another dose, or the depositor's remark. Unless noted, the call rests on the fitted dose curve; in most records, active means well fitted inhibition curve with a large enough effect (not every such curve was filed as active); inconclusive means small, poorly fitted or top-dose-only effect, or another doubt; inactive means no such curve, though single readings can be large or run the other way. Unless noted, on the % scale 0 is the no-effect control and ±100 the full control effect.

Screening Cc1cccc(-c2nnc(SCC#N)n2-c2cccc(Cl)c2)c1 returned ALDH1A1 block inconclusive, Luc counter 3%, IMPase inh -4, Lamin A splicing -3%, PNC inhibitor -5 and HPGD inh -10%.
Screening CC1CCN(c2c(NCc3ccc(C(=O)N4c5ccccc5CC4C)cc3)c(=O)c2=O)CC1 (stereo not given) returned ALDH1A1 block -11%, Luc counter 2%, IMPase inh -11, Lamin A splicing inconclusive, PNC inhibitor 18 and HPGD inh 13µM*.
CCN(CC)c1ccc(NC(=O)c2cc3c(=O)n4cccc(C)c4nc3n2C)c(C)c1 was read as Lamin A splicing 6%[46 µM].
Screening O=C(NCCc1ccccc1)C(=O)NCC(c1ccc2c(c1)OCO2)N1CCOCC1 (stereo not given) returned Lamin A splicing 11%[46 µM].
`CC1(C)CC(=O)c2sc(NC(=O)c3ccc4ncsc4c3)nc2C1` gave ALDH1A1 block 3.5µM*, Luc counter 0%, IMPase inh -3, Lamin A splicing -7%, PNC inhibitor -19 and HPGD inh inconclusive.
Screening O=C(CC1CCCCC1)NCc1cn2ccsc2n1 returned ALDH1A1 block 10%, Luc counter 7%, IMPase inh 5, Lamin A splicing 7%, PNC inhibitor 6 and HPGD inh 22µM*.
For Cc1ccc(S(=O)(=O)N2CCN(Cc3nc4ccc(C)cc4o3)CC2)c(C)c1 the results were Lamin A splicing -3%[46 µM].
`COc1ccccc1N1CCN(C(c2cc3cc(C)ccc3[nH]c2=O)c2nnnn2C2CCCC2)CC1` (stereo not given) gave ALDH1A1 block 14µM*, Luc counter 0%, IMPase inh -5, Lamin A splicing 4%, PNC inhibitor inconclusive and HPGD inh -3%.
`N/C(=N\c1nc(CSc2nnnn2-c2ccccc2)cc(=O)[nH]1)Nc1ccccc1` gave ALDH1A1 block 5µM*, Luc counter 7% and Lamin A splicing inconclusive.
Screening C=CC(=O)OCCCCCCOC(=O)C=C returned ALDH1A1 block 2µM* and HPGD inh -4%.
Screening O=C(O)C1Nc2c(C(=O)N3CCOCC3)cccc2C2C=CCC12 (stereo not given) returned ALDH1A1 block inconclusive, Luc counter -11%, IMPase inh 3, Lamin A splicing 3%, PNC inhibitor inconclusive and HPGD inh 25µM*.
For C=CCNC(=O)c1ccc(OC)cc1 the results were ALDH1A1 block 6% and Lamin A splicing 4%[46 µM].
Screening N[C@H](C(=O)O)[C@@H]1C[C@@H]1C(=O)O returned ALDH1A1 block -2%, Luc counter -1%, IMPase inh 1 and HPGD inh -2%.
Screening COc1cccc(Nc2ncccc2C(=O)Nc2ccccc2)c1 returned ALDH1A1 block -9%, Luc counter -2%, IMPase inh 7, Lamin A splicing 5%, PNC inhibitor -80* and HPGD inh -4%.
For COC(=O)C1=C(COc2ccc(C=O)cc2OC)NC(=O)NC1c1cc(C)ccc1C (stereo not given) the results were ALDH1A1 block 6.3µM*, Luc counter -1%, Lamin A splicing -16%, PNC inhibitor 2 and HPGD inh -6%.
Fc1ccc(CSc2nc3ncc(Br)cc3[nH]2)cc1 was read as ALDH1A1 block 7%, Luc counter -3%, IMPase inh 3, Lamin A splicing 1%, PNC inhibitor 12 and HPGD inh 0.63µM*.
`O=C(N/N=C/c1ccc(O)cc1)c1[nH]c2ccc(Br)cc2c1-c1ccccc1` gave ALDH1A1 block inconclusive, Luc counter 0%, Lamin A splicing inconclusive, PNC inhibitor -5 and HPGD inh -17%.
Screening CCCNS(=O)(=O)c1ccc(OCC(=O)N2CCOCC2)cc1 returned ALDH1A1 block 12%, Luc counter 3%, IMPase inh 3, Lamin A splicing -1%, PNC inhibitor -100* and HPGD inh -8%.
`CCn1c2ccccc2c2cc(C3C(C#N)=C(N)Oc4n[nH]c(COC)c43)ccc21` (stereo not given) gave ALDH1A1 block 1.8µM*, Luc counter 2%, IMPase inh 17, Lamin A splicing inconclusive, PNC inhibitor inconclusive and HPGD inh inconclusive.
CCc1ccc(C2=NN(CCC(=O)NCCc3ccccc3)C(=O)CC2)cc1 was read as Lamin A splicing 22%[46 µM].
Cn1c(=O)c2c(n3cnnc13)-c1ccccc1CC21CCCC1 was read as ALDH1A1 block 11µM*, Luc counter 4%, IMPase inh 0, Lamin A splicing inconclusive, PNC inhibitor 9 and HPGD inh -11%.
CCOC(=O)C1OC1C(=O)NC(CC(C)C)C(=O)NCCC(C)C (stereo not given) was read as ALDH1A1 block 1%.
CCSc1nc2c(c(=O)[nH]c(=O)n2C)n1C/C=C(/C)Cl was read as ALDH1A1 block 14µM*, Luc counter -6%, IMPase inh 22, Lamin A splicing 3%, PNC inhibitor 28 and HPGD inh inconclusive.
For CCOc1ccc(Cc2onc3c2C(=O)CCC3)cc1OCC the results were ALDH1A1 block 1% and Luc counter 0%.
CCOC(=S)SCC(=O)O was read as ALDH1A1 block inconclusive, Luc counter -6%[7.66 µM] and HPGD inh -7%.
For Cc1ccc(NS(=O)(=O)c2ccc(CCC(=O)NCc3cccnc3)cc2)cc1 the results were ALDH1A1 block 8.9µM*, Luc counter -1% and Lamin A splicing 10%[46 µM].
Cc1ccc(S(=O)(=O)Nc2ccc3c(c2)CCC3)cc1C was read as ALDH1A1 block -6%, Luc counter 3%, IMPase inh 0, Lamin A splicing inconclusive, PNC inhibitor 8 and HPGD inh -6%.
Screening CCc1ccccc1N(C)C(=O)C1CCCN(c2ncnc3c2nc2n3CCCCC2)C1 (stereo not given) returned Lamin A splicing 6%[46 µM].
